# According to PubChem BioAssay (Tox21):
# Inconclusive results are not listed. Where a call stands in place of a potency, no number is given. The source made the active and inactive calls. Calls come from the whole dose curve; as a rule, active = well fitted cell-killing curve with a large enough effect in the repeat runs; inconclusive = weak or mixed curves, or effect the other way; inactive = no such curve, though single readings can be large or run the other way.
# Test: qHTS assay to identify small molecule antagonists of the peroxisome proliferator-activated receptor gamma (PPARg) signaling pathway - cell viability counter screen (AID 743194); note: nearly all actives have a fitted effect of over 55% in size
# Settings: PPARg-bla HEK293H viability, CellTiter-Glo luminescence, 17 h; Potency: co-treated with 50 nM rosiglitazone unless noted; series mostly up to 62.6 µM
# Excerpt: U.S. Tox21 Program National Center for Advancing Translational Sciences [NCATS] NIH Chemical Genomics Center [NCGC] U.S. Environmental Protection Agency [EPA] National Institutes of Environmental Health Sciences [NIEHS] National Toxicology Program [NTP] U.S. Food and Drug Administration [FDA] Tox21 Assay Overview: The peroxisome proliferator-activated receptors (PPARs) are lipid-activated transcription factors of the nuclear receptor superfamily with three distinct subtypes namely PPAR alpha, PPAR delta (also called PPAR beta) and PPAR gamma (PPARg). All these subtypes heterodimerize with Retinoid X receptor (RXR) and these heterodimers regulate transcription of various genes. PPAR-gamma receptor (glitazone receptor) is involved in the regulation of glucose and lipid metabolism. To identify the compounds that activate PPAR-gamma signaling, GeneBLAzer PPAR gamma UAS-bla HEK293H cell line (Invitrogen, Carlsbad, CA, USA) containing a beta-lactamase reporter gene under the control of an Upstream Activator Sequence (UAS) was used to screen the Tox21 compound library. The cytotoxicity of the Tox21 compound library against the PPARg-bla cell line was tested in parallel by measuring the cell viability using CellTiter-Glo assay in the same wells.
# Tox21 Assay Protocol Summary: PPARg-bla cells were dispensed at 3000 cells/5uL/well in 1536-well black wall/clear bottom plates using a Multidrop Combi (Thermo Fisher Scientific, Waltham, MA) dispenser. After the assay plates were incubated at 37 C and 5% CO2 for 5 h, 23 nL of compounds dissolved in DMSO, positive controls or DMSO only was transferred to the assay plate by a Pintool station (Kalypsys, San Diego, CA), followed by addition of 1ul Rosiglitazone (50 nM, final concentration in the wells). The assay plates were incubated at 37 C for 17 h, and then 1 uL of LiveBLAzerTM B/G FRET substrate was added using a Bioraptr Flying Reagent Dispenser (FRD) workstation (Beckman Coulter, Indianapolis, IN, USA). The assay plates were incubated at room temperature for 1 h and fluorescence intensity was measured by an Envision plate reader (PerkinElmer, Shelton, CT). For cell viability readout that measures cytotoxicity, 4 ul/well of CellTiter-Glo reagent was added into the assay plates using a Flying Reagent Dispenser. After 30 min incubation at room temperature, the luminescence intensity in the plates was measured using a ViewLux plate reader (PerkinElmer).
# Potency is the fitted concentration of half-maximal effect.
row,SMILES,Potency
1,CCN(CC)Cc1nccn1-c1ccc([N+](=O)[O-])cc1C(=O)c1ccccc1Cl,inactive
2,BrCCCBr,inactive
3,N#Cc1sc2c(=O)c3ccccc3c(=O)c=2sc1C#N,19.5 µM (active)
4,Cc1cccc(Cc2cnc[nH]2)c1C,inactive
5,CCOP(=S)(OCC)Oc1cc(C)nc(N(CC)CC)n1,inactive
6,CCc1cccc(C)c1N(C(=O)CCl)[C@@H](C)COC,inactive
7,O=C1C[C@@H]2OCC=C3CN4CC[C@]56c7ccccc7N1[C@H]5[C@H]2[C@H]3C[C@H]46,inactive
8,CC1(C)C(C=C(Cl)Cl)C1C(=O)OC(C#N)c1ccc(F)c(Oc2ccccc2)c1 (stereo not given),inactive
9,COC(=O)c1cc(Oc2ccc(Cl)cc2Cl)ccc1[N+](=O)[O-],inactive
10,O=C1C(Cl)=C(Cl)C(=O)C(Cl)=C1Cl,6.92 µM (active)
11,C[C@]12Cc3cn[nH]c3C[C@@H]1CC[C@@H]1[C@@H]2CC[C@@]2(C)[C@H]1CC[C@]2(C)O,inactive
12,O=Cc1ccccc1,inactive
13,S=C=Nc1ccccc1,inactive
14,c1ccc2nc(N3CCNCC3)ccc2c1,inactive
15,CN,inactive
16,Oc1cccc(Cl)c1Cl,inactive
17,C1=CCC=C1,inactive
18,COCCC#N,inactive
19,CC#C[C@]1(O)CC[C@H]2[C@@H]3C[C@H](C)C4=CC(=O)CC[C@]4(C)[C@H]3CC[C@@]21C,inactive
20,O=c1c2ccccc2c(=O)c2c1cc(Cl)c1[nH]c3c([nH]c12)c(Cl)cc1c(=O)c2ccccc2c(=O)c13,inactive

row,SMILES,Potency
1,C=C(C)C(=O)[O][Sn]([CH2]CCC)([CH2]CCC)[CH2]CCC,0.549 µM (active)
2,O=NN(CCO)CCO,inactive
3,CC[N+]1(CC)CCC(OC(=O)C(O)(c2ccccc2)c2ccccc2)C1 (stereo not given),inactive
4,Cc1cc2c3c(c1)C(c1ccccc1)=N[C@@H](NC(=O)c1ccncc1)C(=O)N3CC2,inactive
5,C[C@]12CC[C@H]3[C@@H](CCC4=CC(=O)CC[C@@H]43)[C@@H]1CC[C@@H]2OC(=O)CCc1ccco1,29.8 µM [setting not given] (active)
6,N#Cc1ccc(N(CC(N)=O)CC(F)(F)F)cc1C(F)(F)F,inactive
7,NC1CCC(CC2CCC(N)CC2)CC1 (stereo not given),inactive
8,CCN1CCC2(CC1)COc1cc3c(cc12)N(C(=O)c1ccc(-c2ccc(-c4nnc(C)o4)cc2C)cc1)CC3,7.16 µM (active)
9,CCCCn1cc[n+](C)c1 (tested in a mixture with another compound),inactive
10,CNC(=O)CSP(=O)(OC)OC,inactive
11,CC(C)NCC(O)c1ccccc1Cl (stereo not given),inactive
12,O=C(O)[C@H](O)[C@@H](O)C(=O)O,inactive
13,Cc1c([N+](=O)[O-])c(C)c([N+](=O)[O-])c(C(C)(C)C)c1[N+](=O)[O-],inactive
14,O=C(Cl)c1ccccc1F,inactive
15,COc1c2c(cc3c1OCO3)CCN(C)C2,inactive
16,CCC[CH2][Sn]([CH2]CCC)([CH2]CCC)[O][Sn]([CH2]CCC)([CH2]CCC)[CH2]CCC,0.427 µM (active)
17,O=P(Cl)(Cl)Cl,inactive
18,Clc1ccc(C2(Cn3cncn3)OCCO2)c(Cl)c1,inactive
19,N#CSCc1ccccc1,inactive
20,CCCCC(CC)COC(=O)OOC(C)(C)C (stereo not given),inactive
